# Source: PubChem BioAssay (National Center for Advancing Translational Sciences (NCATS))
# Only some compounds are listed: those with a hit (about 8.1% of all), similar ones and a draw of the others.
# KB-3-1 tox: KB-3-1 parental cell cytotoxicity | Potency, µM (series often up to 46.1 µM), actives largely listed as cytotoxic | 1.4% of 400,000 active | KB-3-1 viability, CellTiter-Glo ATP luminescence, 72 h | AID 1347075; further: on the % scale 0 is the no-effect control and ±100 the full control effect; nearly all actives have a fitted effect of over 60% in size
#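 Screening of KB-3-1 cells (DMEM, 10% FBS, phenol-red free) ran from lowest to highest compound concentration; after 72 h at 37 °C viability was read luminescently and curves fitted.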
# SW480 rereplic: induces DNA re-replication in SW480 colon adenocarcinoma cells | SW480 DNA re-replication, Hoechst DNA content imaging, 48 h | Potency, µM (top dose mostly 46.1 µM), inactives show at the top dose re-replication activation, hits mostly activators | 1.8% of 340,000 active | AID 624297; further: % of control where 0% means no effect; nearly all actives have a fitted effect of over 55% in size
#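 Image-based read-out: total Hoechst fluorescence of nuclei (405 nm excitation, 500-530 nm emission), with hits raising the fraction of high-intensity nuclei. SW480 colon cells incubated 48 hr with compounds at 37 C.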
# MCF10A rereplic: induces DNA re-replication in MCF 10a normal breast cells. 2.9% of 350,000 active. MCF 10A DNA re-replication, Hoechst nuclear intensity, 48 h. Potency, µM (top dose mostly 46.1 µM), without a hit: at the top dose activity, positive = re-replication, most hits filed as activators; further: % of control where 0% means no effect; nearly all actives have a fitted effect of over 50% in size
# KB-V1 cytotox: kills drug-selected multidrug resistant KB-V1 cells; AID 1347076; 3.4% of 400,000 active; Potency, µM (series often up to 46.1 µM), usual class: cytotoxic; KB-V1 MDR cells viability, CellTiter-Glo, 72 h; further: on the % scale 0 is the no-effect control and ±100 the full control effect; nearly all actives have a fitted effect of over 60% in size
#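 Cytotoxicity via CellTiter-Glo luminescence after 72 h compound exposure at 37 degrees C. Cells: drug-selected KB-V1 line, DMEM phenol-red free plus 10% FBS. Compounds tested at multiple concentrations; normalized data fitted to concentration-effect curves.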
# ELG1 repair inh: inhibitors of ELG1-dependent DNA repair in HEK293T cells; Potency, µM (titrated, usually from 46.1 µM), for the others: at the highest dose activity change, negative = inhibition, actives largely listed as inhibitors; HEK293T ELG1-luciferase reporter, luminescence, 16 h; DNA damage induced by 5-fluorouridine; 2.3% of 330,000 active; further: on the % scale 0 is the no-effect control and ±100 the full control effect; nearly all actives have a fitted effect of over 55% in size
#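 5-Fluorouridine DNA damage + compound/DMSO, 2,000 cells/well, 16 h, 37 °C/5% CO2. ONE-Glo, 30 min RT, luminescence. Readout = decrease in reporter signal.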
# ELG1 FLuc counter: luciferase inhibition in cell-free luciferin readout for ELG1 hits; shares compounds with ELG1 repair inh; cell-free firefly luciferase luminescence counter-screen, ViewLux; Potency, µM (doses to about 46.1 µM), inactives show at the highest dose activity change, negative = inhibition, most hits filed as inhibitors; 3% of 350 active; AID 624247; further: on the % scale 0 is the no-effect control and ±100 the full control effect
# ELG1 Luc conf: confirmation of human ELG1-dependent DNA repair inhibitors | Potency, µM (titrated, usually from 46.1 µM), for the others: at the top dose activity change, negative = inhibition, actives largely listed as inhibitors | HEK293T ELG1-luciferase levels, luminescence; cells co-treated with 5-fluorouridine | AID 624248 | 68% of 670 active | shares compounds with ELG1 repair inh; further: on the % scale 0 is the no-effect control and ±100 the full control effect; nearly all actives have a fitted effect of over 55% in size
# Target sequence (Q96QE3 whole entry, looked up): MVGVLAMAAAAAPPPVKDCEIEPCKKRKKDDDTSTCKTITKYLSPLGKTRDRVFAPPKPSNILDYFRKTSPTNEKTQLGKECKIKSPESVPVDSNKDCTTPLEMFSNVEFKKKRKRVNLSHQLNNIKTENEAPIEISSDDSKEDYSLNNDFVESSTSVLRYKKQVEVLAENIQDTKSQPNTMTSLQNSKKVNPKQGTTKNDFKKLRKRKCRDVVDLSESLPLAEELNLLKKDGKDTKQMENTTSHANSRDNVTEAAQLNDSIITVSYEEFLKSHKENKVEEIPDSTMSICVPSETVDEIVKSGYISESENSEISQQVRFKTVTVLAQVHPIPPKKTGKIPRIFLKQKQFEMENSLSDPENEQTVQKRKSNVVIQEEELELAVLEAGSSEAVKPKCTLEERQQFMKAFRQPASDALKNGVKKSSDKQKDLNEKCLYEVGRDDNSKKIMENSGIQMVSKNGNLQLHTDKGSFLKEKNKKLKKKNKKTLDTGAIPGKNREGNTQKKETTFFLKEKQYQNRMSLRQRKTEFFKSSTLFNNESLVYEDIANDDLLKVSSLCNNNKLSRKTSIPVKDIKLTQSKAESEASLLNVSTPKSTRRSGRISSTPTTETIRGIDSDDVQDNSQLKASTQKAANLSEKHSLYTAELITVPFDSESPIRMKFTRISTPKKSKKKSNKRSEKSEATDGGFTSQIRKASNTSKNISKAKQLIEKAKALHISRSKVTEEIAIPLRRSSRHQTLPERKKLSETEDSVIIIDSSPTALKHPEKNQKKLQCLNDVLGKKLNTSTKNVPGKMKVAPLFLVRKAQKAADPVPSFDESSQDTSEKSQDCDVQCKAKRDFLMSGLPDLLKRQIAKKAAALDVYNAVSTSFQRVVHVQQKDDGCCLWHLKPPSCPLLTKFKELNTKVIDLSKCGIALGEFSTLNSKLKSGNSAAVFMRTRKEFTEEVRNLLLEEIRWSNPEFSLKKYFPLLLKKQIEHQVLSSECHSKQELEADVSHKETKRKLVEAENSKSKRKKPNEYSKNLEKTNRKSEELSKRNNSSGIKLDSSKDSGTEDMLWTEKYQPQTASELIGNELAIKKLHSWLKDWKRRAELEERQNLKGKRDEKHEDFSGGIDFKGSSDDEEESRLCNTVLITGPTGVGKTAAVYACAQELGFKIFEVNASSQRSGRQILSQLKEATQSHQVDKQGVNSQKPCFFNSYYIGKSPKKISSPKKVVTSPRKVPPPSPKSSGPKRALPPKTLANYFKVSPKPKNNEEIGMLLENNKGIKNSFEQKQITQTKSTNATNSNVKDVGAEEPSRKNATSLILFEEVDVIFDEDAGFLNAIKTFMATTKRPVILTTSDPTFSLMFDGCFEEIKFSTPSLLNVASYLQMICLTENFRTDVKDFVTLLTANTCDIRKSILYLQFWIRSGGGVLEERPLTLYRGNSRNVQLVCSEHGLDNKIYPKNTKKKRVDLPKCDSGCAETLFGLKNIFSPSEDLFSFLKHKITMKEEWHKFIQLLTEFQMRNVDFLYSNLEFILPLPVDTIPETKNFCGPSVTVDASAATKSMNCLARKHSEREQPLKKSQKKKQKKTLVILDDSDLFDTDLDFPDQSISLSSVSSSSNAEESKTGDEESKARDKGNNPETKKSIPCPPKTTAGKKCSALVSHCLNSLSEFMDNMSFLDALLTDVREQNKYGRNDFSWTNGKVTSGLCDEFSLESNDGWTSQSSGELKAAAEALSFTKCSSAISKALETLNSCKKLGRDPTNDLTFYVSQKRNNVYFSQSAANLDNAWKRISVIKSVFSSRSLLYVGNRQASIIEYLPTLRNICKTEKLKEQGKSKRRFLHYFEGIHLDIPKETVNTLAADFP
# ELG1-Luc MMS: confirmation of human ELG1 repair inhibitors, MMS stimulated. shares compounds with ELG1 repair inh. HEK293T luciferase-tagged ELG1 level, MMS stimulated. Potency, µM (highest dose often 46.1 µM), inactives show at the highest dose activity change, negative = inhibition, usual class: inhibitors. 53% of 670 active. AID 624249; further: on the % scale 0 is the no-effect control and ±100 the full control effect; nearly all actives have a fitted effect of over 60% in size
# ELG1 5FU viab: confirmation of ELG1 repair inhibitors: viability with 5FU | 670 tested, under 10 active | Potency, µM (series often up to 46.1 µM), for inactives: at the highest dose activity change, negative = viability loss, usual class: cytotoxic | cell viability with 5-FU, ELG1-dependent repair | AID 624250 | shares compounds with ELG1 repair inh;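 further: ELG1-luc HEK293T cells cotreated with 5-fluorouridine at 10 µM final; viability measured 16 h after compound addition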
# ELG1 MMS cell: confirmation of ELG1 repair inhibitors: viability with MMS. shares compounds with ELG1 repair inh. Cell viability with MMS, ELG1-dependent DNA repair. Potency, µM (titrated, usually from 46.1 µM), for inactives: at the top dose activity change, negative = viability loss, usual class: cytotoxic. 33% of 670 active. AID 624251;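 further: ELG1-luc HEK293T cells co-treated with 10 µM MMS; viability read 16 h after compound addition; on the % scale 0 is the no-effect control and ±100 the full control effect; nearly all actives have a fitted effect of over 60% in size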
# ELG1 unstim viab: affects unstimulated cell viability, ELG1 hit counter-screen; shares compounds with ELG1 repair inh; cell viability counter-screen, unstimulated, luminescence; Potency, µM (series often up to 45.9 µM), for the others: top-dose activity change, negative = loss of viability, actives largely listed as cytotoxic; 8% of 900 active; AID 624252;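 further: compound exposure lasted 16 hours before reading; on the % scale 0 is the no-effect control and ±100 the full control effect; nearly all actives have a fitted effect of over 55% in size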
# FLuc enzyme: counter-screen for ELG1 repair inhibitors: firefly luciferase inhibition | shares compounds with ELG1 repair inh | AID 624253 | 10% of 350 active | Potency, µM (highest dose often 57.5 µM), for the others: at the top dose activity, negative = inhibition, most hits filed as inhibitors | purified firefly luciferase, luminescence counter-screen; further: on the % scale 0 is the no-effect control and ±100 the full control effect
# Starred values were filed as active, the others as inactive; i = inactive; ? = inconclusive; / = no result shown; [ ] = another dose, or the depositor's remark. The call rests on the fitted dose curve; in most records, active means well fitted curve in the direction sought with a large enough effect; inconclusive means small, poorly fitted or top-dose-only effect, or another doubt; inactive means no such curve, though single readings can be large; an effect the other way counts as inactive or inconclusive. Potency means the concentration at half of the fitted maximal effect.
SMILES,KB-3-1 tox,SW480 rereplic,MCF10A rereplic,KB-V1 cytotox,ELG1 repair inh,ELG1 FLuc counter,ELG1 Luc conf,ELG1-Luc MMS,ELG1 5FU viab,ELG1 MMS cell,ELG1 unstim viab,FLuc enzyme
Cc1ccccc1-c1noc(-c2cccnc2NCc2ccco2)n1,i,/,/,i,/,/,/,/,/,/,/,/
COc1cccc(/C=N/N2C(=O)C3C4c5ccccc5C(c5ccccc54)C3C2=O)c1OC (configuration not stated),/,/,/,/,-1.7%,/,/,/,/,/,/,/
Cc1ccc2nc(-c3ccc(NS(C)(=O)=O)cc3)cc(-c3ccccc3)c2c1,i,28.9%,?,i,?,/,/,/,/,/,/,/
C[C@H](CO)N1C[C@H](C)[C@@H](CN(C)C(=O)Nc2ccc(C(F)(F)F)cc2)Oc2c(NC(=O)Nc3ccc4c(c3)OCO4)cccc2C1=O,i,2.3%,28.2%,i,0.58µM*,5.7%,1.99µM*,-17.6%,?,9.0%,-12.0%,?
COc1ccc2cc3c(N)nn(C(=O)c4ccc(F)cc4)c3nc2c1,i,?,?,?,4.11µM*,/,2.5µM*,4.45µM*,8.2%,4.5%,-4.3%,/
CCN(CC)C(=O)Cn1c(=O)n(Cc2ccc(C(=O)NCc3ccc(C)cc3)cc2)c(=O)c2ccccc21,i,/,/,i,/,/,/,/,/,/,/,/
CCCC(=O)Nc1cc(-c2nn(C)c(=O)c3ccccc23)ccc1OC,?,-5.4%,17.5%,?,?,/,/,/,/,/,/,/
CCn1cc(C(=O)Nc2ccc3c(c2)OCCO3)c2cc(OC)c(OC)cc2c1=O,i,-11.6%,11.3%,i,5.8µM*,26.8%,7.06µM*,?,?,?,?,-10.0%
CCCC(=O)C1=C(O)C(C(=O)OC)C(C)(C)CC1=Nc1cccc([N+](=O)[O-])c1 (configuration not stated),i,-0.1%,1.8%,?,?,/,/,/,/,/,/,/
CC(C)Cn1c(N)c(C(=O)COC(=O)CC23CC4CC(CC(C4)C2)C3)c(=O)n(C)c1=O,?,1.9%,11.6µM*,?,3.66µM*,/,1.99µM*,1.12µM*,-23.6%,0.996µM*,15.8µM*,/
COC(=O)c1c(N)n(-c2ccc(NC(C)=O)cc2)c2nc3ccccc3nc12,i,-4.7%,0.1%,i,?,/,/,/,/,/,/,/
COc1ccc(Cn2c(O)c(C=Nc3ccccc3C(=O)O)c3ccccc3c2=O)cc1,i,-6.7%,?,i,4.11µM*,/,3.53µM*,2.5µM*,-14.3%,2.81µM*,?,/
CCC(C)(C)C1CCc2nc3ccccc3c(C(=O)OC(C)C(=O)Nc3c(C)n(C)n(-c4ccccc4)c3=O)c2C1 (configuration not stated),i,5.5%,11.9%,i,4.11µM*,/,2.23µM*,25µM*,?,3.2%,?,/
COc1cccc2oc(-c3ccccc3)cc(=O)c12,/,/,/,/,/,/,/,/,/,/,?,/
CC(=C/c1ccccc1)/C=N/n1c(-c2ccncc2)n[nH]c1=S,i,-3.3%,23.1%,i,2.31µM*,/,2.81µM*,?,-1.7%,2.2%,-4.3%,/
Cc1cc(C(=O)NNc2ccc(F)cc2)no1,?,-9.2%,13µM*,i,2.91µM*,/,-4.6%,19.0%,-8.1%,-2.2%,0.5%,/
CSC1=NC=C(C#N)C2=NC(c3ccc(Cl)cc3)NN12 (configuration not stated),i,/,/,i,/,/,/,/,/,/,/,/
O=C(Nc1ccccc1)c1nc[nH]c1C(=O)NCCNC(=O)c1[nH]cnc1C(=O)Nc1ccccc1,i,6.4%,?,i,2.31µM*,/,4.99µM*,4.45µM*,-1.3%,?,15.8µM*,/
CN1CCN(c2ccc(NC(=O)c3cc4ccccc4o3)cc2)CC1,i,4.0%,-3.2%,i,?,/,/,/,/,/,/,/
Fc1ccc2cc(CCO[C@H]3CCCCO3)ncc2c1,i,2.1%,?,i,?,/,/,/,/,/,?,/
CN1CCN(C(CNC(=O)c2ccccc2)c2ccc3c(c2)OCO3)CC1 (configuration not stated),i,/,/,i,/,/,/,/,/,/,/,/
COc1cccc(CN(C)C(=O)C(CCSC)NS(=O)(=O)c2ccc3c(c2)OCCO3)c1OC (configuration not stated),i,-448.4%,?,14.6µM*,4.61µM*,/,11.2µM*,8.88µM*,9.0%,?,?,/
O=c1cc(-c2ccccc2)oc2ccc(Br)cc12,i,-4.9%,?,i,?,/,/,/,/,/,-13.8%,/
O=C(Cn1cnc2cc([N+](=O)[O-])ccc2c1=O)Nc1cccc(S(=O)(=O)N2CCOCC2)c1,i,-4.5%,?,i,3.26µM*,/,?,27.7%,?,-10.8%,?,/
